# From PubChem BioAssay (Tox21)
# Where “and” joins values, the source holds several entries; their conditions need not be identical. Identical values can stand only once. Inconclusive results are not listed. A call without a number means that no potency is given here. Some structures have more than one record in an assay (separate samples or runs), and their calls can disagree. Calls of active or inactive are those of the source. Calls come from the whole dose curve; as a rule, active = well fitted curve in the direction sought with a large enough effect in the repeat runs; inconclusive = weak or mixed curves; inactive = no such curve, though single readings can be large; an effect the other way counts as inactive or inconclusive.
# Experiments:
# [1] = Human pregnane X receptor (PXR) small molecule agonists, qHTS cell viability counter screen (AID 1346977); note: nearly all actives have a fitted effect of over 50% in size; note: potency is the fitted concentration of half-maximal effect
# Outline: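 PXR-Luc HepG2 cells in medium with 5% charcoal-stripped FBS were pre-incubated 5hr, then exposed to compounds for 24hr at 37C. Viability was read in the same wells by CellTiter-Fluor fluorescence, reagent added after 23hr with a 1hr incubation.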
# [2] = Caspase-3/7 induction in HepG2 cells by small molecules, qHTS assay (AID 1346978); note: nearly all actives have a fitted effect of over 15% in size; note: potency is the fitted concentration of half-maximal effect
# Outline: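 Wild-type HepG2 cells, 2,000/well, settled 5 hr at 37 C and 5% CO2, then compound-treated for 17 hr; caspase-3/7 activity read by luminescent Caspase-Glo 3/7 after 30 min at room temperature.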
# [3] = Caspase-3/7 induction in CHO-K1 cells by small molecules, qHTS cell viability counter screen (AID 1346979); note: nearly all actives have a fitted effect of over 35% in size; note: potency is the fitted concentration of half-maximal effect
# Outline: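 Wild-type CHO-K1 cells were seeded at 1,500 per well, rested 5hr at 37 C, then exposed to compounds in DMSO. After 16hr, CellTiter-Fluor reagent was added and fluorescence read 1hr later as the viability measure.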
# [4] = Caspase-3/7 induction in CHO-K1 cells by small molecules, qHTS assay (AID 1346980); note: nearly all actives have a fitted effect of over 15% in size; note: potency is the fitted concentration of half-maximal effect
# Outline: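 Wild-type CHO-K1 cells exposed to compounds for 17hr at 37 C, 5% CO2. Caspase-3/7 activity then measured by Caspase-Glo 3/7 luminescence after 30min at room temperature.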
# [5] = Caspase-3/7 induction in HepG2 cells by small molecules, qHTS cell viability counter screen (AID 1346981); note: nearly all actives have a fitted effect of over 30% in size; note: potency is the fitted concentration of half-maximal effect
# Outline: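 Wild-type HepG2 cells (2,000/well) were allowed to settle for 5 hr at 37 C, 5% CO2, then dosed with compounds in DMSO by pin transfer. After 16 hr at 37 C, CellTiter-Fluor was added and fluorescence read 1 hr later.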
# [6] = target: Nuclear receptor subfamily 1 group I member 2 (Homo sapiens) (UniProt O75469); experiment: Human pregnane X receptor (PXR) small molecule agonists, qHTS assay (AID 1346982); note: nearly all actives have a fitted effect of over 35% in size; note: potency is the fitted concentration of half-maximal effect
# Chain of Nuclear receptor subfamily 1 group I member 2 (Homo sapiens) (O75469 whole entry, looked up): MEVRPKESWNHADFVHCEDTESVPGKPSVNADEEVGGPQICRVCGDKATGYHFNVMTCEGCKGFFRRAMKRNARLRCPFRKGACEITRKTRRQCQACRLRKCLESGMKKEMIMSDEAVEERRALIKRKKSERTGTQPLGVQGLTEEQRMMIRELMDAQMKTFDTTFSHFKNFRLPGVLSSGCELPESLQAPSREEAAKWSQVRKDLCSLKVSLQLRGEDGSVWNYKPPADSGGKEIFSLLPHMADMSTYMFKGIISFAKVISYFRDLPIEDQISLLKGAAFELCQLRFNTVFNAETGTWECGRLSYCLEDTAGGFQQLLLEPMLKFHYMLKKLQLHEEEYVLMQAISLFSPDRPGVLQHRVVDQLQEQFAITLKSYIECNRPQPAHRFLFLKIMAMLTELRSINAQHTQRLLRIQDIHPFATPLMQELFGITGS
# Outline: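 PXR-Luc HepG2 cells (CYP3A4 promoter-driven luciferase) were seeded in medium with 5% charcoal-stripped FBS, left 5 hr at 37 C, then exposed to compounds in DMSO for 24 hr. Luminescence was read after ONE-Glo addition.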
# [7] = target: Cytochrome P450 2D6 (Homo sapiens) (UniProt P10635); experiment: Cytochrome P450 Family 2 Subfamily D Member 6 (CYP2D6) small molecule antagonists: luciferase reporter qHTS assay (AID 1671196); note: nearly all actives have a fitted effect of over 50% in size; note: potency is the fitted concentration of half-maximal effect
# Chain of Cytochrome P450 2D6 (Homo sapiens) (P10635 whole entry, looked up): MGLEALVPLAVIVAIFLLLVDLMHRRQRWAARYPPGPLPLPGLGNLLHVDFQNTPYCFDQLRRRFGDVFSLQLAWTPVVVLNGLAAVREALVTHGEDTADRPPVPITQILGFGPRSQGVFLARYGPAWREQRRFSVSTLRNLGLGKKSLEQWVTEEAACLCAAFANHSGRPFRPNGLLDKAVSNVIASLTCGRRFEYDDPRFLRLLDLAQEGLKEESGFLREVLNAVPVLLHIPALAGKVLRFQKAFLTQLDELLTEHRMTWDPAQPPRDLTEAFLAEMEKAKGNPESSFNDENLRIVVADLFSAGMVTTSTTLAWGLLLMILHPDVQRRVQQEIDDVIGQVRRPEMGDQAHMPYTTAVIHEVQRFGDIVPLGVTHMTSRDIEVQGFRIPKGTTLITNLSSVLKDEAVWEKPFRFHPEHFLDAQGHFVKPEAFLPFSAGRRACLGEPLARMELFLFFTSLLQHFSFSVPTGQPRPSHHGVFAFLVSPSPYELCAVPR
# Outline: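 CYP2D6 enzyme–substrate mix was held with compound for 10 min at room temperature, then NADPH regeneration solution was added and the reaction ran 1 h at room temperature. Luciferin product was detected by luminescence after 20 min with detection reagent.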
# [8] = target: Cytochrome P450 2C19 (Homo sapiens) (UniProt P33261); experiment: Cytochrome P450 Family 2 Subfamily C Member 19 (CYP2C19) small molecule antagonists: luciferase reporter qHTS assay (AID 1671197); note: nearly all actives have a fitted effect of over 65% in size; note: potency is the fitted concentration of half-maximal effect
# Chain of Cytochrome P450 2C19 (Homo sapiens) (P33261 whole entry, looked up): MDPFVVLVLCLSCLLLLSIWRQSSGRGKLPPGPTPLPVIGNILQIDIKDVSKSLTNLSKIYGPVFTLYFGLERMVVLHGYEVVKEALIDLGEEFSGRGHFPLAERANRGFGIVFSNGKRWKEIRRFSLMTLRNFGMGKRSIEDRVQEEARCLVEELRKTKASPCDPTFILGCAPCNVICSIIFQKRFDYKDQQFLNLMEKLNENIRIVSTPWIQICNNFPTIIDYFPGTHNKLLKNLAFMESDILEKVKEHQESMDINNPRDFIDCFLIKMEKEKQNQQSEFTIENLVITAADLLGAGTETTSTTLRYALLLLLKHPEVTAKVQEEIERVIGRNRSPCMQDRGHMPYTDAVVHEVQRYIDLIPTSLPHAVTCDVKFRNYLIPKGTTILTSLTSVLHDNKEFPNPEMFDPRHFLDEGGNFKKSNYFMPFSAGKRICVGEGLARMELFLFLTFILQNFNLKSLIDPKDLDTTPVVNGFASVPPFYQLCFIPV
# Outline: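 Light output is proportional to CYP2C19 activity: proluciferin substrate is converted to luciferin, then detected by a luciferin detection reagent that also stops the 1 h, 37C NADPH-driven reaction. Ketoconazole serves as positive control.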
# [9] = target: Cytochrome P450 1A2 (Homo sapiens) (UniProt P05177); experiment: Cytochrome P450 Family 1 Subfamily A Member 2 (CYP1A2) small molecule antagonists: luciferase reporter qHTS assay (AID 1671199); note: nearly all actives have a fitted effect of over 50% in size; note: potency is the fitted concentration of half-maximal effect
# Chain of Cytochrome P450 1A2 (Homo sapiens) (P05177 whole entry, looked up): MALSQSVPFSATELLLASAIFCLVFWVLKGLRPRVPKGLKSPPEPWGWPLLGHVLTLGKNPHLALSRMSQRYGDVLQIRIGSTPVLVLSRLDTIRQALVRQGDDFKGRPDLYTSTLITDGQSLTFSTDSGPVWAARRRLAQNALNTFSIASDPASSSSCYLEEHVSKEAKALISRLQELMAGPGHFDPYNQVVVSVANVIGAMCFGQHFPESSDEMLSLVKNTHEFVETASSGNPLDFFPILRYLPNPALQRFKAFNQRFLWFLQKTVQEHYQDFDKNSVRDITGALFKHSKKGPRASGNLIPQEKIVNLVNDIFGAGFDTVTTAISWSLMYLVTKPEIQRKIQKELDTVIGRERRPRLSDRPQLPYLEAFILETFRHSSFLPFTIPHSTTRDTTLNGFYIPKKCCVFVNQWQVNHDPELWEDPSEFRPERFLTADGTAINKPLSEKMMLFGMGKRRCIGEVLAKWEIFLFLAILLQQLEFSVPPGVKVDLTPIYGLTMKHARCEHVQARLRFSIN
# Outline: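 Human CYP1A2 activity measured with a P450-Glo proluciferin substrate; compounds in DMSO preincubated 10 min at room temperature with enzyme-substrate mix, then NADPH regeneration system added for 1 h. Luciferin detection reagent, 20 min, luminescence read.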
# [10] = target: Voltage-gated inwardly rectifying potassium channel KCNH2 (Homo sapiens) (UniProt Q12809); experiment: Human Ether-a-go-go-Related Gene (hERG) channel small molecule antagonists: fluorescence cell-based qHTS assay (AID 1671200); note: nearly all actives have a fitted effect of over 50% in size; note: potency is the fitted concentration of half-maximal effect
# Chain of Voltage-gated inwardly rectifying potassium channel KCNH2 (Homo sapiens) (Q12809 whole entry, looked up): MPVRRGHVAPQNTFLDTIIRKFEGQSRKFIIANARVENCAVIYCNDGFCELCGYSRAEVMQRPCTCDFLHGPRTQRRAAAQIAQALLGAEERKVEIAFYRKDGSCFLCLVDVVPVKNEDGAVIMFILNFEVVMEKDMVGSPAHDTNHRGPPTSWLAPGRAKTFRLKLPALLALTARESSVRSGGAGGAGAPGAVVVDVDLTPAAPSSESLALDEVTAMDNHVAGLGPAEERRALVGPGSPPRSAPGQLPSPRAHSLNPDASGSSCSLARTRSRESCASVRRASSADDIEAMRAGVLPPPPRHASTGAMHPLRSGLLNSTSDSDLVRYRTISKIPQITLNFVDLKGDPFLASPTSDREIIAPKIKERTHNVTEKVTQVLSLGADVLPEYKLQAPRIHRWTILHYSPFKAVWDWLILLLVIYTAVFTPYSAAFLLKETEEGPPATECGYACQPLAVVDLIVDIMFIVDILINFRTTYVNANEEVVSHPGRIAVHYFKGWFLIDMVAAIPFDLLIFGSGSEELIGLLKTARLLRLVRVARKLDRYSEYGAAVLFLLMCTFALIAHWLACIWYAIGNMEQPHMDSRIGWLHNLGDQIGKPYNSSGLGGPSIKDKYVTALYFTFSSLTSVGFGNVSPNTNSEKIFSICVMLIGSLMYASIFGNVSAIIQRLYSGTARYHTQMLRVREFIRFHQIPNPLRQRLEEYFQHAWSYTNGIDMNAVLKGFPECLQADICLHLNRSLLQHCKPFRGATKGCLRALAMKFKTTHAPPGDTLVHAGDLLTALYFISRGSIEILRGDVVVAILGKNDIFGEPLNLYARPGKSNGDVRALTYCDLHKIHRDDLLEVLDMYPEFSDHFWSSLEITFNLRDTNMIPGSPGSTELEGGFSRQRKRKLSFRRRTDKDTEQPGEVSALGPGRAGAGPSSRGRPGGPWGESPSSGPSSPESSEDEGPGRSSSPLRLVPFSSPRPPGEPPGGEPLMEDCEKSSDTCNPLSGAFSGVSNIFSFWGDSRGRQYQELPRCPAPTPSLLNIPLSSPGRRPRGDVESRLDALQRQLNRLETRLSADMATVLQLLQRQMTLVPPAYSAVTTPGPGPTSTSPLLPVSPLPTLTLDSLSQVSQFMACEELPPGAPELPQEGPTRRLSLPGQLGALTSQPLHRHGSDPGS
# Outline: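 U2OS cells expressing the channel were plated at 1000 cells/well, incubated overnight at 37 C, then loaded with FluxOR II thallium-sensitive dye for 1 h at room temperature in the dark, with a further 10 min at room temperature before stimulation.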
# [11] = target: Cytochrome P450 3A4 (Homo sapiens) (UniProt P08684); experiment: Cytochrome P450 Family 3 Subfamily A Member 4 (CYP3A4) small molecule antagonists: luciferase reporter qHTS assay (AID 1671201); note: nearly all actives have a fitted effect of over 50% in size; note: potency is the fitted concentration of half-maximal effect
# Chain of Cytochrome P450 3A4 (Homo sapiens) (P08684 whole entry, looked up): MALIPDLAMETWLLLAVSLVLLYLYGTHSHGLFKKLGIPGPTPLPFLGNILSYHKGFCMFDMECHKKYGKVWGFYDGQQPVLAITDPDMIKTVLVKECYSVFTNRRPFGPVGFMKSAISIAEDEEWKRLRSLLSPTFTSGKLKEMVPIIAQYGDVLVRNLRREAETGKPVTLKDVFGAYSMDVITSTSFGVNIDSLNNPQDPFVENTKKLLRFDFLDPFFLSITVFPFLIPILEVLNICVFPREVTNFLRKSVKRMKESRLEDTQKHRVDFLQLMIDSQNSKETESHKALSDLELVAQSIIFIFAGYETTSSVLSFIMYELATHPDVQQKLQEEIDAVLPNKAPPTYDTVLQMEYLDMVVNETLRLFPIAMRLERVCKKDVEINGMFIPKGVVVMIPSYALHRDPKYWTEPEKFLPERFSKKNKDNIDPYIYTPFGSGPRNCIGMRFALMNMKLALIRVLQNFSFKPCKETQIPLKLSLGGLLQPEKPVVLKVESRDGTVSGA
# Outline: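 P450-Glo CYP3A4 system with proluciferin substrate; compounds preincubated 10 min RT with enzyme-substrate mix, then NADPH regeneration added for 1 h RT. Detection reagent 20 min, luminescence read as relative luminescence units.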
# [12] = target: Cytochrome P450 2C9 (Homo sapiens) (UniProt P11712); experiment: Cytochrome P450 Family 2 Subfamily C Member 9 (CYP2C9) small molecule antagonists: luciferase reporter qHTS assay (AID 1671198); note: nearly all actives have a fitted effect of over 50% in size; note: potency is the fitted concentration of half-maximal effect
# Chain of Cytochrome P450 2C9 (Homo sapiens) (P11712 whole entry, looked up): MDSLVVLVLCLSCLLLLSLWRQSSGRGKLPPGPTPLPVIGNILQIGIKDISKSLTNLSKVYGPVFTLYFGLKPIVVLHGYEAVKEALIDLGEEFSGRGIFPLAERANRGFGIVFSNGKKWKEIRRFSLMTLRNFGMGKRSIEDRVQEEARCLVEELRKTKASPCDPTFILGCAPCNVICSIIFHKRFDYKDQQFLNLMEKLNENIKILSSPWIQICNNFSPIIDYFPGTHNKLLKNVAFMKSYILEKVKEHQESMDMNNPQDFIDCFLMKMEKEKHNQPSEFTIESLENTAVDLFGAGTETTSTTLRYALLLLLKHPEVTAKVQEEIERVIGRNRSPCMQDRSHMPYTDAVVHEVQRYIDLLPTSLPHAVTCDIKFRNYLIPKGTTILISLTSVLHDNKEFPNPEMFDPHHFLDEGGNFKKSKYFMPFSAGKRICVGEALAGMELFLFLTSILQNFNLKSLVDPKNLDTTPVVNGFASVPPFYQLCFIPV
# Outline: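 P450-Glo proluciferin substrate with CYP2C9 enzyme; 10 min RT preincubation, then NADPH regeneration 1 h at 37C; luciferin detection reagent 20 min RT, luminescence in relative luminescence units.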
# [13] = target: Nuclear receptor subfamily 1 group I member 2 (Rattus norvegicus) (UniProt Q9R1A7); experiment: Rat pregnane X receptor (rPXR) activation by small molecules, qHTS assay (AID 1346983); details: rPXR luciferase reporter cells, One-Glo luminescence, 24 h; stronger effect = higher value; note: nearly all actives have a fitted effect of over 20% in size
# Chain of Nuclear receptor subfamily 1 group I member 2 (Rattus norvegicus) (Q9R1A7 whole entry, looked up): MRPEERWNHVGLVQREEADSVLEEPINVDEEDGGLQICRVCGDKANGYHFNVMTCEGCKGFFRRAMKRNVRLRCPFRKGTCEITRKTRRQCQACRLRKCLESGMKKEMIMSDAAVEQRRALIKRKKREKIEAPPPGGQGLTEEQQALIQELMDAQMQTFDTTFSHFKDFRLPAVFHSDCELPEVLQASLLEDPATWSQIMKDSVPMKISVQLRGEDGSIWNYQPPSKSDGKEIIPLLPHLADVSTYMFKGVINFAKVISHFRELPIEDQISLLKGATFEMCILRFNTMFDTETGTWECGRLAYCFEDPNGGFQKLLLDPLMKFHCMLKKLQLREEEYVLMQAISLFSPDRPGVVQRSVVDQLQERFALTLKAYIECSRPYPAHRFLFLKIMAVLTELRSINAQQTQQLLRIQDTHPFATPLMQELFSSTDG
# Outline: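 Cell-based rPXR activation assay: rPXR cells, 2,000 per well, rested 5hr at 37 C, then exposed to compounds in DMSO for 24 hr at 37 C. Luciferase activity read by One-Glo luminescence after 30 min at room temperature.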
SMILES,Potency [1],Potency [2],Potency [3],Potency [4],Potency [5],Potency [6],Potency [7],Potency [8],Potency [9],Potency [10],Potency [11],Potency [12],max activation [13]
O=C(Cl)c1cccc(C(=O)Cl)c1,inactive,inactive,inactive,inactive,inactive,inactive,inactive,79.6 µM (active) and inactive,inactive,inactive,inactive,,
COc1ccc(COC(C)=O)cc1,inactive,inactive,inactive,inactive,inactive,inactive,inactive,45.6 µM (active) and inactive,28.8 µM (active) and 44.8 µM (active),inactive,inactive,inactive,
CC(C)(c1ccccc1)c1ccc(Nc2ccc(C(C)(C)c3ccccc3)cc2)cc1,inactive,inactive,,inactive,inactive,inactive,inactive,inactive,inactive,inactive,,3.55 µM (active) and 5.64 µM (active),
C[N+]1([O-])CCOCC1,inactive,inactive,inactive,inactive,inactive,inactive,inactive,39.8 µM (active),31.6 µM (active),inactive,inactive,,
CC(=O)OCCOCCOCCOC(C)=O,inactive,inactive,inactive,inactive,inactive,inactive,inactive,78.7 µM (active) and inactive,inactive,inactive,inactive,inactive,
CC(=O)CC(=O)Nc1ccc2[nH]c(=O)[nH]c2c1,inactive,inactive,inactive,inactive,,inactive,inactive,inactive,39.9 µM (active),inactive,inactive,,
NC(N)=NC(=O)Cc1c(Cl)cccc1Cl,inactive,inactive,inactive,inactive,inactive,inactive,,inactive,inactive,inactive,,inactive,
CC(C)CCOCc1ccccc1,inactive,inactive,inactive,inactive,inactive,inactive,inactive,inactive,,inactive,inactive,inactive,
CCCN[C@H]1CCc2nc(N)sc2C1,inactive,inactive,inactive,inactive,inactive,,,,,inactive,,,-1.97% (inactive)
CC1=CC(=O)c2ccccc2C1=O,43.3 µM (active),inactive,24.3 µM (active) and 21.1 µM (active),inactive,68.6 µM (active) and inactive,,31.7 µM (active),14.2 µM (active) and 15.5 µM (active),1.78 µM (active) and 2.75 µM (active),3.89 µM (active) and 7.56 µM (active),,22.4 µM (active) and 13.8 µM (active),
CCOC(=O)C(C)C(C)=O (stereo not given),inactive,inactive,inactive,inactive,inactive,inactive,inactive,inactive,35.8 µM (active),inactive,inactive,inactive,
c1ccc2c(c1)-c1cccc3c1c-2cc1ccccc13,inactive,inactive,47.4 µM (active),inactive,inactive,29.9 µM (active) and 21.7 µM (active),27.6 µM (active) and inactive,,694 nM (active) and 1 µM (active),inactive,inactive,inactive,
CCCCN(CCO)CCCC,inactive,inactive,inactive,inactive,inactive,,36.4 µM (active),,,inactive,inactive,,
Cc1cc(Cc2cc(C)cc(C(C)(C)C)c2O)c(O)c(C(C)(C)C)c1,39.8 µM (active) and 61.1 µM (active),61.4 µM (active),27.4 µM (active) and 54.5 µM (active),27.4 µM (active) and 61.1 µM (active),61.4 µM (active) and 61.1 µM (active),24.5 µM (active) and 386 nM (active),inactive,5.05 µM (active) and 5.03 µM (active),25.3 µM (active),39.1 µM (active),5.67 µM (active) and 8.94 µM (active),3.57 µM (active) and 3.56 µM (active),
Cc1scc2c1N(C(=O)CN1CCN(C)CC1)c1ccccc1NC2=O,inactive,,inactive,inactive,inactive,inactive,inactive,inactive,inactive,inactive,,inactive,
CC(C)(C)c1cc(C(C)(C)C)c(O)c(C(C)(C)C)c1,inactive,inactive,inactive,inactive,inactive,68.6 µM (active) and inactive,inactive,inactive,inactive,7.76 µM (active),inactive,inactive and 35.6 µM (active),
C=CC(=O)OCCCCCCCC,inactive,inactive,inactive,inactive,inactive,inactive,inactive,inactive,,inactive,inactive,inactive,
